Drawing on PubChem BioAssay (EPA / NIEHS), this text covers AC50 and outcome for two compounds.

Each structure is given as a SMILES string. “And” between values parts separate entries of the source, which are not always exact repeats. Equal entries are not always repeated. Where a structure was tested more than once in an assay, its records may differ in their call. The source made the active and inactive calls. Rule for the calls: active = hit-call score of the fitted dose curve at least 0.9, where 1 is the maximum; inactive = score below 0.9.

Read-out in assay [1]: Macrophage colony-stimulating factor (MCSF), CSF1 (gene 1435)
In words: BSK_hDFCGF_MCSF: BioMAP Diversity Plus: hDFCGF Assay for Macrophage colony-stimulating factor (MCSF) Biomarker Activity (AID 2283060). The note with it: primary human foreskin fibroblasts; actives raise or lower the signal. The method, boiled down: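 Human foreskin primary fibroblasts were treated with test chemical for 24 h, and M-CSF was then measured by ELISA. Data were fitted bidirectionally against DMSO as the negative control and activity baseline.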

Assay [2] can be described thus: BSK_hDFCGF_SRB: Viability Assessment in the BioMAP Diversity Plus: hDFCGF Assay (AID 2283061).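 Note: cells exposed to compound for 24 h before the read.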 The settings on record: primary human foreskin fibroblasts. The method, boiled down: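 Human foreskin primary fibroblasts were treated with compound and assessed 24 h after dosing. Total protein was measured by sulforhodamine B staining (0.1% SRB after 10% TCA fixation, 560 nm read) as a cytotoxicity marker, with bidirectional fitting against DMSO baseline.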

Read-out in assay [3]: TIMP metallopeptidase inhibitor 1 (TIMP1), TIMP1 (gene 7076)
Put plainly: BSK_hDFCGF_TIMP1: BioMAP Diversity Plus: hDFCGF Assay for TIMP metallopeptidase inhibitor 1 (TIMP1) Biomarker Activity (AID 2283062). The settings on record: primary human foreskin fibroblasts; actives raise or lower the signal. The gist of the method:
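Primary human foreskin fibroblasts in the hDFCGF system were dosed with compound for 24 h, then TIMP-1 was measured by ELISA. Activity was fitted bidirectionally relative to DMSO control; parallel SRB staining assessed cytotoxicity.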

Read-out in assay [4]: Monokine induced gamma interferon (MIG), CXCL9 (gene 4283)
Put plainly: BSK_hDFCGF_MIG: BioMAP Diversity Plus: hDFCGF Assay for Monokine induced gamma interferon (MIG) Biomarker Activity (AID 2283063). The note with it: primary human foreskin fibroblasts; actives raise or lower the signal. The method, boiled down: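 ELISA read-out of MIG from primary human dermal fibroblasts 24 h post-dosing. Gain or loss of signal fitted bidirectionally, DMSO as baseline.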

Read-out in assay [5]: Matrix Metallopeptidase 1 (MMP1), MMP1 (gene 4312)
In words: BSK_hDFCGF_MMP1: BioMAP Diversity Plus: hDFCGF Assay for Matrix Metallopeptidase 1 (MMP1) Biomarker Activity (AID 2283064). The settings on record: primary human foreskin fibroblasts; actives raise or lower the signal. The method, boiled down: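 hDFCGF primary fibroblasts (human foreskin); chemical added; 24 h; MMP1 by ELISA; bidirectional fit vs DMSO.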

Read-out in assay [6]: Vascular cell adhesion molecule 1 (VCAM1), VCAM1 (gene 7412)
In words: BSK_hDFCGF_VCAM1: BioMAP Diversity Plus: hDFCGF Assay for Vascular cell adhesion molecule 1 (VCAM1) Biomarker Activity (AID 2283065).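 For AC50: VCAM-1 protein level quantified by ELISA after 24 h chemical exposure.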 The note with it: primary human foreskin fibroblasts; actives raise or lower the signal. The method, boiled down:
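Primary human foreskin fibroblasts (hDFCGF system) were dosed with chemical and VCAM-1 was measured by ELISA 24 h later. Bidirectional curve fitting used DMSO as negative control and activity baseline.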

Read-out in assay [7]: Plasminogen activator inhibitor-1 (PAI1), SERPINE1 (gene 5054)
Put plainly: BSK_hDFCGF_PAI1: BioMAP Diversity Plus: hDFCGF Assay for Plasminogen activator inhibitor-1 (PAI1) Biomarker Activity (AID 2283066). The note with it: primary human foreskin fibroblasts; actives raise or lower the signal. The method, boiled down:
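Human foreskin fibroblasts in the hDFCGF system were dosed with compound for 24 h; PAI-1 was quantified by ELISA. Bidirectional curve fitting used DMSO as negative control and baseline.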

Read-out in assay [8]: Intercellular Adhesion Molecule 1 (ICAM1), ICAM1 (gene 3383)
In words: BSK_KF3CT_ICAM1: BioMAP Diversity Plus: KF3CT Assay for Intercellular Adhesion Molecule 1 (ICAM1) Biomarker Activity (AID 2283067). The settings on record: primary human keratinocytes with fibroblasts; actives raise or lower the signal. The method, boiled down:
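Human keratinocyte plus foreskin fibroblast primary co-culture was exposed to chemical for 24 h. ICAM-1 was then quantified by ELISA, and the data were fit bidirectionally against DMSO as the negative control and baseline.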

Read-out in assay [9]: Interferon-gamma inducible Protein 10 (IP10), CXCL10 (gene 3627)
In words: BSK_KF3CT_IP10: BioMAP Diversity Plus: KF3CT Assay for Interferon-gamma inducible Protein 10 (IP10) Biomarker Activity (AID 2283068). The settings on record: primary human keratinocytes with fibroblasts; actives raise or lower the signal. The method, boiled down: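 ELISA read-out of IP-10 after 24 h chemical dosing of human skin primary co-culture (keratinocytes, foreskin fibroblasts). Gain or loss of signal relative to DMSO, bidirectional curve fit.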

A short description of assay [10]: BSK_KF3CT_SRB: Viability Assessment in the BioMAP Diversity Plus: KF3CT Assay (AID 2283069).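 Note: fitted for both signal gain and loss against DMSO baseline.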 The note with it: primary human keratinocytes with fibroblasts. The gist of the method: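 Keratinocytes co-cultured with foreskin fibroblasts (human primary); chemical added, 24 h; fix 10% TCA, stain 0.1% SRB, A560. Bidirectional fit vs DMSO.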
Read-out in assay [11]: Interleukin-1 alpha (IL1a), IL1A (gene 3552)
In words: BSK_KF3CT_IL1a: BioMAP Diversity Plus: KF3CT Assay for Interleukin-1 alpha (IL1a) Biomarker Activity (AID 2283070). The settings on record: primary human keratinocytes with fibroblasts; actives raise or lower the signal. The gist of the method:
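Chemicals were dosed onto co-cultured human keratinocytes and foreskin fibroblasts, IL-1a was quantified by ELISA at 24 h, and activity was fitted in both directions relative to DMSO controls.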

Read-out in assay [12]: TIMP metallopeptidase inhibitor 2 (TIMP2), TIMP2 (gene 7077)
Put plainly: BSK_KF3CT_TIMP2: BioMAP Diversity Plus: KF3CT Assay for TIMP metallopeptidase inhibitor 2 (TIMP2) Biomarker Activity (AID 2283071). The settings on record: primary human keratinocytes with fibroblasts; actives raise or lower the signal. The gist of the method: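 Human primary keratinocyte/foreskin fibroblast co-culture dosed with chemical and sampled at 24 h. TIMP-2 levels quantified by ELISA; bidirectional fitting against DMSO negative control as baseline.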

Read-out in assay [13]: Matrix Metallopeptidase 9 (MMP9), MMP9 (gene 4318)
Put plainly: BSK_KF3CT_MMP9: BioMAP Diversity Plus: KF3CT Assay for Matrix Metallopeptidase 9 (MMP9) Biomarker Activity (AID 2283074). The settings on record: primary human keratinocytes with fibroblasts; actives raise or lower the signal. The gist of the method:
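Human keratinocyte/foreskin fibroblast co-culture; compound added; 24 h; MMP-9 by ELISA; bidirectional fit vs DMSO baseline.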

Read-out in assay [14]: urokinase plasminogen activator (uPA), PLAU (gene 5328)
Put plainly: BSK_KF3CT_uPA: BioMAP Diversity Plus: KF3CT Assay for urokinase plasminogen activator (uPA) Biomarker Activity (AID 2283075). The settings on record: primary human keratinocytes with fibroblasts; actives raise or lower the signal. The gist of the method:
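ELISA readout of uPA, analyzed for signal gain or loss relative to DMSO, from a human primary keratinocyte–foreskin fibroblast co-culture measured 24 h after chemical treatment.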

Read-out in another assay: CD40, CD40 (gene 958)
In words: BSK_LPS_CD40: BioMAP Diversity Plus: LPS Assay for CD40 Biomarker Activity (AID 2283076). The settings on record: primary human HUVEC with PBMC; actives raise or lower the signal. The gist of the method: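 Primary human umbilical vein endothelial cells co-cultured with peripheral blood mononuclear cells, LPS-stimulated, were dosed with chemical and read 24 h later. CD40 levels were measured by ELISA and fitted bidirectionally against DMSO as negative control and baseline.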

Read-out in assay [15]: E-selectin (Homo sapiens) (UniProt P16581)
Put plainly: BSK_LPS_Eselectin: BioMAP Diversity Plus: LPS Assay for Eselectin Biomarker Activity (AID 2283077). The note with it: primary human HUVEC with PBMC; actives raise or lower the signal. The gist of the method: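 Human umbilical vein endothelial cells co-cultured with peripheral blood mononuclear cells under LPS stimulation; E-selectin measured by ELISA 24 h after chemical dosing. Activity fitted bidirectionally against DMSO as negative control and baseline.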

Read-out in assay [16]: Interleukin-8 (IL8), CXCL8 (gene 3576)
In words: BSK_LPS_IL8: BioMAP Diversity Plus: LPS Assay for Interleukin-8 (IL8) Biomarker Activity (AID 2283078). The settings on record: primary human HUVEC with PBMC; actives raise or lower the signal. The method, boiled down: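 Human umbilical vein endothelial cells co-cultured with PBMC were stimulated with LPS; IL-8 levels were measured by ELISA 24 h after chemical dosing. Activity was fitted bidirectionally against DMSO as negative control and baseline.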

Assay [17] in a line: BSK_LPS_SRB: Viability Assessment in the BioMAP Diversity Plus: LPS Assay (AID 2283079).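 Note: total protein by sulforhodamine B absorbance as a cytotoxicity measure; measured one day after compound addition; fitted in both directions against DMSO so loss or gain of signal counts.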 The note with it: primary human HUVEC with PBMC. The gist of the method: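 Human umbilical vein endothelial cells co-cultured with PBMC (LPS system) were dosed for 24 h. Total protein was stained with 0.1% sulforhodamine B after 10% TCA fixation, read at 560 nm, and fitted bidirectionally against DMSO baseline.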

Read-out in assay [18]: Interleukin-1 alpha (IL1a), IL1A (gene 3552)
In words: BSK_LPS_IL1a: BioMAP Diversity Plus: LPS Assay for Interleukin-1 alpha (IL1a) Biomarker Activity (AID 2283080). The note with it: primary human HUVEC with PBMC; actives raise or lower the signal. The gist of the method:
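Human umbilical vein endothelial cells co-cultured with peripheral blood mononuclear cells were LPS-stimulated and exposed to test chemicals for 24 h. IL-1 alpha was quantified by ELISA, with bidirectional curve fitting against DMSO as the negative control and baseline.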

Sequence of E-selectin (Homo sapiens) (P16581 whole entry, looked up): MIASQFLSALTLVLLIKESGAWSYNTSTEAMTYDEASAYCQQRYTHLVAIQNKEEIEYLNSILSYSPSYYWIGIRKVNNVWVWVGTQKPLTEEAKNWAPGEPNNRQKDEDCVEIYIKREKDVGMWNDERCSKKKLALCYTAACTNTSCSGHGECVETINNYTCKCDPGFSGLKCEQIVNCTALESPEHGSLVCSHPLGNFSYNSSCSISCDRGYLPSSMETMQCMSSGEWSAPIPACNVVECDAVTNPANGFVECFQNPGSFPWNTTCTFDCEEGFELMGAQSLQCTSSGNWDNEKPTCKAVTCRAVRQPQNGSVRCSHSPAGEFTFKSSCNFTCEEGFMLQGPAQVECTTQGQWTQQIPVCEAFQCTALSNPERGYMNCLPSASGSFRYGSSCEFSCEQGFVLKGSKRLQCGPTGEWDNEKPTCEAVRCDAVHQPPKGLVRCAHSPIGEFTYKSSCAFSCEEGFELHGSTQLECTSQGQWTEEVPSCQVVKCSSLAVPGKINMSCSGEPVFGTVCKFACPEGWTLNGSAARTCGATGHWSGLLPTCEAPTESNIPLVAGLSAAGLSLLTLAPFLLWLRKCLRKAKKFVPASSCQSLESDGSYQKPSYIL

In general, AC50 refers to the midpoint of the concentration-response curve, whichever way the signal moves. In the case of `C[Si](Cl)(Cl)CCC(F)(F)C(F)(F)C(F)(F)C(F)(F)C(F)(F)C(F)(F)F`, the AC50 in assay [1] was 605 nM (active); in [3] it was 739 nM (active); in [4], 1.26 µM (active) and 1.52 µM (active); in [5], 1180 nM (active); in assay [6] it was 1.4 µM (active) and 876 nM (active). Also, the result in assay [1], in [2], in assay [3], in assay [5], in [7] and in assay [8] was inactive. The result in assay [9], in [10], in [11], in [12], in assay [13] and in assay [14] was inactive. Further, the outcome in the assay with CD40, CD40 (gene 958) is “inactive”; in assay [15] it was “inactive”; in assay [16] it was “inactive”; in assay [17] it was “inactive”; in assay [18], “inactive”.
Turning to `O=C(O)C(F)(F)C(F)(F)C(F)(F)C(F)(F)C(F)(F)C(F)(F)C(F)F`, the outcome in assay [1], in assay [2], in [3], in assay [4], in assay [5] and in assay [6] was inactive. Also, the outcome in assay [7], in [8], in assay [9], in assay [10], in [11] and in assay [12] was inactive. The outcome in assay [13] is “inactive”; in assay [14], “inactive”; with CD40, CD40 (gene 958) it was “inactive”; in assay [15], “inactive”; in assay [16], “inactive”; in [17], “inactive”. The result in assay [18] was inactive. For the same compound, the concentration at half-maximal activity (AC50) in assay [3] is 223 nM (active); in [16] it was 30000 nM (active).
